# Assay outcomes: PubChem BioAssay, National Center for Advancing Translational Sciences (NCATS)
# Compounds with a hit are over-represented: about 2.8% of the library has one in this group of screens.
# Pol iota inh – qHTS for Inhibitors of Polymerase Iota. DNA polymerase iota (Homo sapiens), Q9UNA4. Pol iota fluorescent replication assay, 10 min. Potency, µM (series often up to 115 µM), without a hit: top-dose activity, negative = inhibition, hits mostly inhibitors. 1% of 390,000 active. AID 588590, 2011; further: potency means the concentration at half of the fitted maximal effect
#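 Pol iota at 10 nM preincubated 15 min with compounds at room temperature; reaction started with fluorescent substrate, 50 nM final. Fluorescence read kinetically at 0 and 10 min; buffer-only wells as negative control.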
# PI5P4Ka inh – qHTS for Inhibitors of phosphatidylinositol 5-phosphate 4-kinase (PI5P4K); AID 652105, 2013; 1.2% of 330,000 active; max response, %; PI5P4Kalpha enzyme, ADP-Glo luminescence, 60 min; hits give low values; active means max response of -50% or lower; inconclusive means between -30% and -50%; inactive means -30% or higher; further: value at the top dose of about 77 µM; on the % scale 0 is the no-effect control and ±100 the full control effect
# Target sequence (P48426 whole entry, looked up): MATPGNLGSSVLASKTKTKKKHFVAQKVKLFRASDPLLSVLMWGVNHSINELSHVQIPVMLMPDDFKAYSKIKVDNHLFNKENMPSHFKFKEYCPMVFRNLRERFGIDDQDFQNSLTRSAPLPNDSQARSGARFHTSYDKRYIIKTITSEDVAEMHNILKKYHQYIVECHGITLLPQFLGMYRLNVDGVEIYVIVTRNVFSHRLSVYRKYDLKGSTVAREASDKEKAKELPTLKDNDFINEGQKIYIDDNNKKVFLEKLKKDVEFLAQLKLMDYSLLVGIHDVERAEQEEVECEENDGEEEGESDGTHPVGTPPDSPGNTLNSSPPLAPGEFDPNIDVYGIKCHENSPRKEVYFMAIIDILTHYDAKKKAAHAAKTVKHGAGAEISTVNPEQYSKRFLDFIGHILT
#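 Compounds were pin-transferred onto PI5P4Kalpha and substrate in HEPES pH 7.4 buffer with EGTA, CHAPS and 5% DMSO. ATP (5 microM final) started the reaction, which ran 60 minutes at room temperature before ADP-Glo detection.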
# POLB inh – qHTS Assay for Inhibitors of DNA Polymerase Beta; P06746; Pol beta primer extension/strand displacement, fluorescence kinetic; Potency, µM (doses to about 114 µM), inactives show at the top dose activity change, negative = inhibition, most hits filed as inhibitors; 1.3% of 340,000 active; AID 485314, 2010; further: potency means the concentration at half of the fitted maximal effect; on the % scale 0 is the no-effect control and ±100 the full control effect
#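 Preincubation: enzyme (10 nM) with compound, 15 min, RT. Reaction: substrate added to 50 nM final. Reads: 0 and 10 min. Analysis: normalized, Hill fit.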
# Pol eta inh-1 – qHTS for Inhibitors of Polymerase Eta; DNA polymerase eta (Homo sapiens), Q9Y253; recombinant Pol eta, fluorescent DNA replication assay; Potency, µM (series often up to 114 µM), for the others: at the top dose activity change, negative = inhibition, hits mostly inhibitors; 1.2% of 390,000 active; AID 588591, 2011; further: potency means the concentration at half of the fitted maximal effect; on the % scale 0 is the no-effect control and ±100 the full control effect
#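 Pol eta at 10 nM preincubated with compounds 15 min at room temperature; reaction started with fluorescent substrate (50 nM final) and read kinetically at 0 and 10 min.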
# WRN helicase inh – qHTS for Inhibitors of WRN Helicase | Bifunctional 3'-5' exonuclease/ATP-dependent helicase WRN (Homo sapiens), Q14191 | WRN helicase unwinding, fluorescent forked duplex, kinetic | Potency, µM (titrated, usually from 114 µM), inactives show top-dose activity change, negative = inhibition, hits mostly inhibitors | 0.46% of 360,000 active; further: potency means the concentration at half of the fitted maximal effect; on the % scale 0 is the no-effect control and ±100 the full control effect; nearly all actives have a fitted effect of over 55% in size
#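 WRN at 20 nM final preincubated with compound 15 min at room temperature; reaction started with 100 nM fluorophore/quencher forked duplex oligonucleotide and 2 mM ATP final. Unwinding followed kinetically by red fluorescence (ex 525, em 598 nm).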
# Pol kappa inh-1 – qHTS for Inhibitors of Polymerase Kappa | purified Pol kappa, fluorescent DNA synthesis assay, 10 min | Potency, µM (doses to about 107 µM), inactives show top-dose activity, negative = inhibition, hits mostly inhibitors | DNA polymerase kappa (Homo sapiens), Q9UBT6 | AID 588579, 2011 | 0.53% of 400,000 active; further: potency means the concentration at half of the fitted maximal effect; on the % scale 0 is the no-effect control and ±100 the full control effect
#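 Here, compound and 10 nM enzyme are combined for 15 min at room temperature; adding 50 nM substrate (final) starts DNA synthesis, tracked by fluorescence at 0 and 10 min against buffer-only wells.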
# TbPGK inh – qHTS for inhibitors of Phosphogylcerate Kinase: Hit Validation Screen. Potency, µM (series often up to 57.5 µM), inactives show top-dose activity change, negative = inhibition, usual class: inhibitors. 79% of 500 active. TbPGK coupled GAPDH assay, Kinase-Glo luminescence. shares compounds with Pol kappa inh-1; further: potency means the concentration at half of the fitted maximal effect; on the % scale 0 is the no-effect control and ±100 the full control effect; nearly all actives have a fitted effect of over 65% in size
# Pol iota confirm – qHTS for Inhibitors of Polymerase Iota: Confirmatory Assay for Cherry-picked Compounds | shares compounds with Pol kappa inh-1 | Pol iota primer extension, TAMRA/BHQ fluorescence | Potency, µM, actives largely listed as inhibitors | 77% of 1,500 active | AID 720496, 2013; further: potency means the concentration at half of the fitted maximal effect
# Pol kappa inh-2 – qHTS for Inhibitors of Polymerase Kappa: Confirmatory Assay for Cherry-picked Compounds. shares compounds with Pol eta inh-1. purified Pol-kappa, fluorescent strand-displacement substrate. Potency, µM, hits mostly inhibitors. 76% of 920 active. AID 720501, 2013; further: potency means the concentration at half of the fitted maximal effect
# Pol eta inh-2 – qHTS for Inhibitors of Polymerase Eta: Confirmatory Assay for Cherry-picked Compounds. shares compounds with Pol eta inh-1. Pol eta primer extension, TAMRA/BHQ fluorescence, 10 min. Potency, µM, actives largely listed as inhibitors. 64% of 2,600 active; further: potency means the concentration at half of the fitted maximal effect
# * = called active by the depositor; ? = inconclusive; . = no result given; [ ] = another dose, or the depositor's remark. Unless noted, the call rests on the fitted dose curve; in most records, active means well fitted curve in the direction sought with a large enough effect; inconclusive means small, poorly fitted or top-dose-only effect, or another doubt; inactive means no such curve, though single readings can be large; an effect the other way counts as inactive or inconclusive.
SMILES,Pol iota inh,PI5P4Ka inh,POLB inh,Pol eta inh-1,WRN helicase inh,Pol kappa inh-1,Pol iota confirm,Pol eta inh-2,others
O=C(/C=C/c1ccccc1)NCCc1ccccc1,?,?,25µM*,20µM*,-11%,?,?,67*,TbPGK inh=21µM*
Cc1ccccc1NC(=O)CN1C(=O)S/C(=C\c2ccc(-c3cc(C(=O)O)ccc3C)o2)C1=O,8.9µM*,-79*,32µM*,?,?,?,27*,27*,Pol kappa inh-2=8.4*
CCC(C(=O)NC1CCCCC1)n1c2ccccc2c2nc(=O)cc(C)n21 (stereo unspecified),6%,2,14%,-11%,2%,2%,.,.,
O=C1CCCC(O)=C1N=Nc1cccc(C(=O)O)c1,14µM*,?,10µM*,10µM*,?,50µM*,34*,27*,
COc1ccc(-n2nc(C(=O)NCC(=O)Nc3ccccn3)c3ccccc3c2=O)cc1Cl,1%,8,?,10µM*,-7%,-14%,15*,?,
CC1=NN(c2ccccc2)C(=O)/C1=C\c1sccc1C,?,-6,-1%,-4%,-9%,0%,.,.,
CC(C)(C)c1ccc2c(c1)OC(C(=O)N/N=C\c1ccccn1)CO2 (stereo unspecified),-13%,9,21%,-16%,-11%,-20%,.,.,
COC(=O)c1nc(NC(=O)c2ccc(Br)cc2)n[nH]1,-3%,0,13%,-3%,-18%,-12%,.,.,
COC(=O)C1=C(C)N(CCc2ccccc2)C(=O)/C1=C\c1ccco1,-1%,2,-15%,-17%,-4%,-13%,.,.,
Cc1ccc(CNc2ccc(O)cc2)cc1,3.5µM*,?,?,28µM*,?,?,?,?,
N#CC(C#N)=C1C=C2C=C(N3CCCCCC3)CCC2CC1 (stereo unspecified),45µM*,0,40µM*,50µM*,15µM*,?,42*,17*,
COc1ccc(Oc2c(OC)cc(NCc3ccc(CN)cc3)c3ncccc23)cc1,.,-10,.,3.2µM*,-30%[11.6 µM],.,7.5*,15*,Pol kappa inh-2=3*
CCOC(=O)N/N=C/c1cc(OC)c(O)c(OC)c1,21%,-3,?,-12%,5%,-12%,.,.,
COc1ccc(-c2cc(NC=O)c3ncc(-c4cccc(C(C)=O)c4)n3c2)cc1,.,-27,.,.,-8%,.,.,.,
O=c1cc(-c2ccc(O)c(O)c2)oc2cc(O)c(C3OC(CO)C(O)C(O)C3O)c(O)c12 (stereo unspecified),10µM*,-6,4.5µM*,3.2µM*,?,20µM*,42*,19*,
COc1cccc(N2CC(NC(=O)c3ccc(S(=O)(=O)N4CCCC4)cc3)CC2=O)c1 (stereo unspecified),15%,.,-1%,4%,.,-4%[60.1 µM],.,.,
COc1cccc(CN(C(=O)/C=C/c2ccco2)C2CCS(=O)(=O)C2)c1 (stereo unspecified),45µM*,-14,?,?,-14%,89µM*,?,?,
Cc1ccc(NC(=O)c2cc(-c3ccco3)on2)cc1C,-6%,.,-19%,-2%,-18%,-13%,.,.,
COc1ccc(/C=C/C(=O)NC(=S)Nc2cc([N+](=O)[O-])ccc2O)cc1OC,16µM*,-25,18µM*,25µM*,-12%[11.6 µM],?,75*,30*,
CCc1ccc([C@@H]2C[C@H]3[C@@H](CN2S(=O)(=O)c2ccc(C)cc2)C(=O)C[C@@H](c2cccc(Cl)c2)N3S(=O)(=O)c2ccc(C)cc2)cc1,.,5,.,2%,-1%,.,.,.,
COc1ccc(C(C(=O)NC(C)(C)C)n2c(=O)c(-c3ccco3)nc3ccccc32)cc1 (stereo unspecified),.,-25,.,.,-8%,.,.,.,
COCCCNc1c2c3c(cccc3[nH]c1=O)C(=O)c1ccccc1-2,?,-30,25µM*,?,28µM*,?,?,?,Pol kappa inh-2=?
Cc1ccc(C(=O)O)cc1N1C(=O)c2cccc3c([N+](=O)[O-])ccc(c23)C1=O,16µM*,?,18µM*,10µM*,?,40µM*,27*,30*,Pol kappa inh-2=6.7*
CN(C)c1ccc(-c2ccc3c(=O)c4ccccc4n(C)c3c2)cn1,?,?,?,20µM*,-18%[11.6 µM],-6%,?,?,
N#CCC(=O)Nc1ccc(C(=O)OCC(=O)c2ccc3c(c2)OCO3)cc1,2%,-15,.,1%,-13%,-11%,.,.,
COc1ccc(C(=O)N2C(=S)NC(=O)/C2=C\c2ccc(C)cc2)cc1,?,-29,50µM*,?,50µM*,?,75*,?,
CCn1c(CN2CCC(C)CC2)nc2cc(NC(=O)c3cccc([N+](=O)[O-])c3)ccc21,-13%,.,-13%,11%,.,-7%,.,.,
COC(=O)CSc1ncnc2scc(-c3ccccc3)c12,10%,3,2%,-19%,-10%,-3%,.,.,
O=C1N=c2ccccc2=C1c1[nH]c(=S)[nH]c1O,-28%,?,?,-14%,-18%,-2%,.,.,
CCOc1ccc(C(=O)c2cccs2)cc1,?,2,-2%,-1%,-18%,-9%,.,.,
